GPR151 ag: activators of human GPR151, primary screen, cell-based, PathHunter beta-arrestin, luminescence | G-protein coupled receptor 151 (Homo sapiens), Q8TDV0 | PathHunter beta-arrestin GPR151 cells | activation, % at 11.2 µM | hit rate 1% among 650,000; in the data active means activation above about 4.9%;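 further: 0% = median of compound wells and 100% = cells with positive control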
Target sequence (Q8TDV0 whole entry, looked up): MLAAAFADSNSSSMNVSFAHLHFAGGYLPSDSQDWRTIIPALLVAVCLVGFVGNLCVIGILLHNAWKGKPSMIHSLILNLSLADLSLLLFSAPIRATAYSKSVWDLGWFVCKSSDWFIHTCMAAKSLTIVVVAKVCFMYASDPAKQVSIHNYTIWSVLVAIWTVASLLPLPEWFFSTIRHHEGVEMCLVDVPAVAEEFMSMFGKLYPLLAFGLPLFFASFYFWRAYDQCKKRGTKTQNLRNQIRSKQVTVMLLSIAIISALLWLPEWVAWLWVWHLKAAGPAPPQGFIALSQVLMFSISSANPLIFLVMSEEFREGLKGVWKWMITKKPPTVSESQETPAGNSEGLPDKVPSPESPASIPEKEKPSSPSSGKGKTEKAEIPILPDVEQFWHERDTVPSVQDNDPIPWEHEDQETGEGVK
MITF primary: MITF inhibitors, primary screen, biochemical, AlphaScreen, human. AlphaScreen MITF homodimerization, bead proximity signal. Microphthalmia-associated transcription factor (Homo sapiens), O75030. AID 1259374, 2018. inhibition, % at 2.6 µM. hit rate 0.91% among 650,000; in the data active means inhibition above about 50%;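 further: 0% = vehicle wells with protein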
FBW7 act: FBW7 E3 ligase activators, primary screen, biochemical, AlphaScreen, human; AID 1259310, 2017; F-box/WD repeat-containing protein 7 (Homo sapiens), Q969H0; normalized activity (activation), % at 26.1 µM; AlphaScreen FBW7–phospho-cyclin E peptide binding, activator screen; hit rate 0.13% among 650,000; in the data active means normalized activity above about 1.9%;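 further: purified mutant Fbw7 with reduced substrate affinity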
TEAD-YAP inh: TEAD-YAP interaction inhibition, primary screen, TEAD-YAP interaction inhibitor project, luminescence, HEK-TIYL cells. hit rate 1.4% among 640,000. TEAD-Gal4/YAP UAS-luciferase luminescence. inhibition, % at 9.12 µM. AID 1259422, 2018; in the data active means inhibition above about 32%;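 further: 0% = median of test compound wells and 100% = reference inhibitor wells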
GPR151 conf act: GPR151 activators, triplicate retest, confirmation, cell-based, PathHunter beta-arrestin, luminescence; shares compounds with GPR151 ag; GPR151 PathHunter beta-arrestin cells, 90 min; % of EA-reagent control over plate median; activation, % at 11.2 µM; 6,700 tested, under 10 active; AID 1508609, 2020;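 active means mean percent activation across replicates above the confirmation screen cutoff of 4.91%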
GPR119 ag: GPR119 activators in beta-arrestin cells, counter-screen for GPR151 activator project, cell-based, PathHunter beta-arrestin, luminescence, triplicate; hit rate 0.3% among 6,700; shares compounds with GPR151 ag; activation, % at 11.2 µM; AID 1508611, 2020; 90 min; 0 = compound-well median, 100 = enzyme-acceptor control;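 active means mean percent activation in the counterscreen above 29.09%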;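 further: counterscreen on off-target GPR119 to flag nonselective hits from the GPR151 activator screen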
Active calls of the source: *; x = no result given; ! = a repeat was not active. Hits are enriched below; roughly 3.4% of the tested compounds scored in any of these assays.

SMILES	GPR151 ag	MITF primary	FBW7 act	TEAD-YAP inh	GPR151 conf act	GPR119 ag
COc1ccc(CNC(=O)c2cc3c(=O)n(C)c4ccccc4c3s2)c(OC)c1	-0.6	3.3	-0.1	-13.6	x	x
COc1ccc(-c2nc(NCCO)c3ncn(C4CCCCC4)c3n2)cc1	6.0*	12.2	0.3	-4.0	0.8	-4.2
Cc1ncc([N+](=O)[O-])n1Cc1ccc(F)cc1	0.5	9.4	-0.1	0.6	x	x
OCc1cccc(-c2cnn3c(NCCCN4CCOCC4)ccnc23)c1	-1.4	-4.4	0.0	28.3	x	x
CCC(=O)C1=C(c2ccc(C(C)(C)C)cc2)N(C(=O)CC)n2cnnc2S1	6.4*	7.0	-0.1	66.8*	0.9	-3.1
C/C(=N/NC(N)=O)c1cc(C(C)(C)C)cc2c1CCC2(C)C	2.3	5.1	0.1	-11.4	x	x
COc1ccc(-c2cn3ccccc3n2)cc1Br	-6.6	-3.2	-0.1	-27.8	x	x
CC(C)OP(=O)(OC(C)C)C(OC(N)=O)c1ccc(Br)cc1 (stereo not given)	0.2	-4.5	-0.1	7.0	x	x
CC[C@H](C)[C@@H]1NC(=O)[C@@H]2C[C@H](NC(=O)Nc3cccc(Cl)c3)CN2C1=O	5.3*	-10.4	0.0	-20.9	-0.2	8.6
CC1CN(c2cc(N3CCOCC3)c(F)cc2[N+](=O)[O-])CCN1C(=O)c1cccs1 (stereo not given)	7.6*	0.4	-0.2	-18.8	-0.1	-0.2
Cc1nc2cc(C(=O)NCc3ccco3)ccc2n1-c1ccc(Br)cc1	-0.8	16.0	0.3	0.4	x	x
Cc1ccc(NC(=O)Nc2ccc(Cl)cc2)cc1F	-0.2	-2.3	-0.1	-44.2	x	x
Cc1ccc(C(=O)c2nocc2C(=O)c2cccs2)cc1	6.1*	1.2	-0.1	2.2	-0.2	-8.1
Cc1ccc(NC(=O)c2cnn(-c3ccccc3)c2NC(=O)c2ccc(Cl)cc2)cc1	5.6*	2.0	0.1	-14.4	0.4	8.6
O=C(O)C1Nc2ccc3ccccc3c2C2C=CCC12 (stereo not given)	0.4	23.9	0.0	-1.8	x	x
CCCCn1c(CNC(=O)c2cc(OC)cc(OC)c2)nnc1SC(C)C(=O)Nc1sc2c(c1C(=O)OCC)CCC2 (stereo not given)	-0.7	2.9	0.1	-1.2	x	x
COc1ccc(C(=O)c2ccc(OC)c(OC)c2)cc1OC	-1.2	0.9	-0.1	4.8	x	x
O=C(c1ccccc1)N1CCN(c2nc3ccccc3s2)CC1	0.3	2.2	-0.1	-19.7	x	x
CCOC(=O)c1ccc(-n2c(C)cc(/C=N/Nc3ccccn3)c2C)cc1	0.9	7.9	-0.2	-23.6	x	x
COc1ccc(C2CC(=O)Nc3cc4c(cc32)OCO4)cc1O (stereo not given)	-0.4	16.8	0.0	2.0	x	x
OC(COc1ccccc1)CN1CCOCC1 (stereo not given)	-0.2	-1.4	-0.1	1.4	x	x
COC(=O)c1ccc(/C=C2/C=C(c3ccc(C)cc3)OC2=O)cc1	0.0	3.5	-0.1	3.0	x	x
COc1cccc(CN(CCN(C)C)C(=O)c2cn(C)c3cc(-c4cn[nH]c4)ccc23)c1	0.7	-3.9	0.1	5.9	x	x
Clc1ccc2nc(-c3ccc(Br)cc3)cn2c1	-0.2	-13.4	0.0	-77.8	x	x
O=C(CSc1nc2ccccc2c(=O)n1CC1COc2ccccc2O1)NCc1ccco1 (stereo not given)	1.5	3.6	0.0	-3.6	x	x
SMILES	GPR151 ag	MITF primary	FBW7 act	TEAD-YAP inh	GPR151 conf act	GPR119 ag
CC(=O)NS(=O)(=O)c1ccc(NC(=O)COc2ccc([N+](=O)[O-])cc2)cc1	6.1*	0.2	0.2	13.6	-0.1	0.9
Cc1cnc(-c2csc3ccccc23)nc1Nc1ccc(N2CCOCC2)cc1	5.0*	14.1	0.8	-13.8	-0.9	-8.8
CN(CCC#N)c1ncnc2c1oc1ccccc12	10.5*	-6.5	-0.1	-8.7	0.0	4.2
CS(=O)(=O)N1CCN(C(=O)c2ccc(Cl)cc2)CC1	7.8*	15.4	0.2	1.8	1.0	11.2
Cc1ccc(-c2nc(CSCC(=O)N3CCOCC3)c(C)o2)cc1	5.0*	-18.1	-0.2	-11.4	0.9	-6.0
COC(=O)Cc1c(C)c2ccc(OC(=O)c3ccco3)cc2oc1=O	9.0*	7.5	0.0	-7.2	0.5	-3.1
O=C(NCc1ccccc1)c1cccc(Nc2ccc(N3CCOCC3)cc2)n1	2.7	6.8	-0.1	24.8	x	x
O=C(Cn1c(=O)oc2ccccc21)NCc1cccc(F)c1	9.5*	11.2	0.0	-2.5	1.0	10.0
CCOC(=O)C1=C(C)N(c2ccc(Br)cc2)C(=O)/C1=C\c1ccc(C(=O)OC)cc1	15.9*	3.0	-0.7	-11.8	1.2	0.6
C/C(CC(=O)Nc1cc(C)cc(C)c1)=N/NC(=O)COc1ccc(C)cc1Br	0.5	2.8	-0.1	3.6	x	x
CS(=O)(=O)N(Cc1ccccc1Cl)c1ccc(C(=O)N2CCCC2)cc1	9.2*	13.5	0.1	2.0	0.4	-1.1
Cc1ccc(Oc2nc3ccccn3c(=O)c2/C=C(\C#N)C(=O)N2CCOCC2)cc1	4.9*	3.2	0.4	1.7	-0.8	-9.7
O=C(Nc1cccc(C(F)(F)F)c1)c1nn2c(C(F)(F)F)cc(-c3ccc(Br)o3)nc2c1Br	16.9*	3.4	-0.4	9.0	-0.5	0.5
O=C(NCCCO)/C(=C/c1ccccc1F)NC(=O)c1ccccc1	5.0*	-2.1	0.0	5.1	0.1	6.1
COc1ccc(OC)c(NC(=O)CC(C)S(=O)(=O)c2cc3c(cc2C)NC(=O)CO3)c1 (stereo not given)	5.1*	-6.3	0.2	-7.3	-0.4	-1.6
COc1ccc(-c2nnc(SCC(=O)Nc3ccc(N4CCOCC4)cc3)o2)cc1	6.1*	-0.1	0.2	17.2	-0.8	-8.3
COCCCNC(=O)c1ccc(OC)cc1	-1.6	23.4	0.1	-10.2	x	x
O=C(NCc1ccc(F)cc1)c1nn2c(C(F)(F)F)cc(-c3ccccc3)nc2c1Br	5.9*	2.2	-0.1	1.7	-0.5	-4.2
CCCOc1ccc(/C(O)=C2/C(=O)C(=O)N(CCCN(C)C)C2c2ccc(F)cc2)c(C)c1 (stereo not given)	5.3*	-4.0	-0.1	1.9	-0.6	0.0
N#Cc1c(NC(=S)NC(=O)c2ccc(Cl)cc2Cl)sc2c1CCCCCC2	2.3	-1.4	-0.2	0.0	x	x
CCNC(=O)C(=O)NCC1OCCCN1S(=O)(=O)c1ccccc1 (stereo not given)	5.2*	1.8	0.1	0.3	-0.2	-9.1

Source: PubChem BioAssay
